Data: PMC13494018
Values without a mark were called inactive. No rule for the calls is given here.

B1: design_486_d4f32670-1303-4d79-8413-1b14cb3eff50_1679_dldesign_0_cycle1_af2pred (protein)
chain: AAAAKAKVQAAAAKALAEAKKTAAEAKTLTPEEATALLQATAADAIRQAAEYGKLDPEVAGSALVEVVKLLAEARRAVAA
B2: design_486_d4f32670-1303-4d79-8413-1b14cb3eff50_1537_dldesign_0_cycle1_af2pred (protein)
chain: AAAAAAARALALAEEAAAALPPDAGARVREMVRRAVALLEAGDAGAAIQTLLDAIRYGTAAARAIDPARAATVANALTRAIVAISAAA
B3: design_486_d4f32670-1303-4d79-8413-1b14cb3eff50_1519_dldesign_0_cycle1_af2pred (protein)
chain: DEVAKLVDETAAAARAAVAAAARTAAAGTPEQSAALSSLMVATLQAVGDAYRALTDPAEAKAAAEKARALAEELAARTAEIQA
B4: design_486_d4f32670-1303-4d79-8413-1b14cb3eff50_2076_dldesign_0_cycle1_af2pred (protein)
chain: AALVGEAMVLLAEVAAAGPPEVRAKASAAIAALAAGDLETALKLAKEAAELLKKAGKEYEPAAKKAEEAAKLLKEAAAAAA
B5: design_486_d4f32670-1303-4d79-8413-1b14cb3eff50_1718_dldesign_0_cycle1_af2pred (protein)
chain: MSAGEIALANTRAVAKQLIAAGKELGTEEEARKKAEEAIAKVEELAKKGPAGAAEAMKITVEMMKELDKVSKAVEEAE
B6: design_487_778f5c6d-c470-43b8-8f82-464af6177e08_310_dldesign_0_cycle1_af2pred (protein)
chain: AAVLSPEQAGGTFRALATSIRLAAEAGDLDSAEALAAAGLQLAENQPAVAPLVNKAKEEAAKLTPKEAALKLADAFEQAGDALLA
B7: design_486_d4f32670-1303-4d79-8413-1b14cb3eff50_1573_dldesign_0_cycle1_af2pred (protein)
chain: SLEEAKKKAKEVTEKGKEDLATLKEIAVQAAKQGQLAGAQAALNSAKVVAKATAEEVAKLVGPEAGEKALKEGEALVKEAKKEVEKAA
B8: design_486_d4f32670-1303-4d79-8413-1b14cb3eff50_1479_dldesign_0_cycle1_af2pred (protein)
chain: AEATQLLSEAIDLAKEIEENKKKATPEVAKIYDEALEEANKAMNLAAKASVADAATAAKLIAEAKKELEKAKELYEKAKKLEKE
B9: design_486_d4f32670-1303-4d79-8413-1b14cb3eff50_1561_dldesign_0_cycle1_af2pred (protein)
chain: SEVEEKAKELAEKALALVKTGTGEAEAKKLLAAAPPEVVIQAIKVAAEKAKAEGPEMAAYANKLAAAANQALLEKN
B10: design_486_d4f32670-1303-4d79-8413-1b14cb3eff50_1336_dldesign_0_cycle1_af2pred (protein)
chain: DAAAQAKAVAEKGVELIKKADPETGKKVGELVEKGAASANAASLLLEAAQLAAEAAKKKGWTPEMRQGVHLLLLASSLAHQAAVAAA
B11: design_487_778f5c6d-c470-43b8-8f82-464af6177e08_501_dldesign_0_cycle1_af2pred (protein)
chain: MDRAVEIAVASLKHAVKQAIAAAEKIDPELAKKVEEEGKKKIEEAAASDSATAVEIAIEALKKLSELSKKARA
B12: design_486_d4f32670-1303-4d79-8413-1b14cb3eff50_2004_dldesign_0_cycle1_af2pred (protein)
chain: KKAEILAAGNALVVELLAEAEKAAKAAKAAGDPEAANQALVEAAKGAAKIHALMVKGAPVEELKKEAEAAKKKIKALAE
B13: design_486_d4f32670-1303-4d79-8413-1b14cb3eff50_1359_dldesign_0_cycle1_af2pred (protein)
chain: AAAAADRAFAITKATAEASMKLMETMTAESALKLGETVAAILRAMAKAYPAHAAELNALADKVEATAKAVAEAKK
B14: design_487_778f5c6d-c470-43b8-8f82-464af6177e08_560_dldesign_0_cycle1_af2pred (protein)
chain: GAAKLAQGALNMAKAQLAYLEKALAAGAADPANAAAYKAKAKEALEQLKTFATAATLVDPAAAPEGDAILKEAEAKYKALSAAIAAA
B15: design_487_778f5c6d-c470-43b8-8f82-464af6177e08_100_dldesign_0_cycle1_af2pred (protein)
chain: MDKEQVYETAAKMLEEGAELVKAGEETKPAGLAKAKAAALLVLGVDPEVGEKVLKLVEEAEKADQEKAAKLIEEAAKLVKE
B16: design_486_d4f32670-1303-4d79-8413-1b14cb3eff50_1967_dldesign_0_cycle1_af2pred (protein)
chain: DAEVEKLQAQIRTAGLILMASSSPEKAEEALKRTKEAVELAKKNPEEGLKLAEEIAEEAKKVGTPEQAAVIDSVFK
B17: design_486_d4f32670-1303-4d79-8413-1b14cb3eff50_2359_dldesign_0_cycle1_af2pred (protein)
chain: DAAKEFAENYEKAAEYVSQIYAKDPAAGEEMQKVLTAKTAEASKLAIAGDLAGAAKVMKEALEIAKKKLEEL
B18: design_487_778f5c6d-c470-43b8-8f82-464af6177e08_89_dldesign_0_cycle1_af2pred (protein)
chain: SEAEKEAEKAEKLVEELRANPKVPLEKAKELAKAIQELAKLDPEKGAEMASKAVAVILEKGKEIPGETINAILTGVSKAHAIINA
B19: design_486_d4f32670-1303-4d79-8413-1b14cb3eff50_1613_dldesign_0_cycle1_af2pred (protein)
chain: AAAYKKAVAALDAVVAEAAAISEGAGLIATNIKTQGLTQGAAAKDPAEAAKIVEAALKLATDSVTKYVESSAALR
B20: design_487_778f5c6d-c470-43b8-8f82-464af6177e08_613_dldesign_0_cycle1_af2pred (protein)
chain: EEAEKERARAIIEKASAKLDALAAEAEERDPALGAQARALRDSLAATAQTYIETGSPTGRAGLNSLAAFLA
B21: design_487_778f5c6d-c470-43b8-8f82-464af6177e08_420_dldesign_0_cycle1_af2pred (protein)
chain: AEEKIKEANRLFQEGARKMVQGLQLAAQGKKEEAEKELTEAIELFTKASKLAKEAGDERLAESAEKAAKEAKAQLAAVKAA
B22: design_487_778f5c6d-c470-43b8-8f82-464af6177e08_509_dldesign_0_cycle1_af2pred (protein)
chain: GEAFSKEALEKGKEAAKKAEESTDPEAKTLYIKAASNYYGAAALALSPESAPLAKERAAKGDEYRAKADAL
B23: design_486_d4f32670-1303-4d79-8413-1b14cb3eff50_1473_dldesign_0_cycle1_af2pred (protein)
chain: GSMAAAAAAEAARRAALLAEAQAKMNEASKAAIEATKTDPAKAKYYNEALALYQEAAALANDGSKYEEAKEKLKEGDKLMEKV
B24: design_486_d4f32670-1303-4d79-8413-1b14cb3eff50_2179_dldesign_0_cycle1_af2pred (protein)
chain: AQEANDLLAETLETLREGQAAAKELGDEEARLKLVELANKSMTLASQAVAAGGDQELLDKAKEYHAELKKLAKEVKEKA
B25: design_486_d4f32670-1303-4d79-8413-1b14cb3eff50_1885_dldesign_0_cycle1_af2pred (protein)
chain: MEEAGEIVERAEEVYKRAKEAAEENAKRNPEKKEEIKKLYEEAVALIQKSLALASQGALEGNQELLKEAKKKLEEAEKVAKEIEKL
B26: design_486_d4f32670-1303-4d79-8413-1b14cb3eff50_1495_dldesign_0_cycle1_af2pred (protein)
chain: AAALAAAEAKAKAYIEKVKALDPELGKKTAEAVKKGVKSTPETAAALGNEVTAAAPEEAKPYVAAAIAQAILANALS
B27: design_487_778f5c6d-c470-43b8-8f82-464af6177e08_421_dldesign_0_cycle1_af2pred (protein)
chain: SDAKLAVEAARSAAIAAIELAKQGAWQGAELARQNMKKAAEKALKLGAADPSVKEEVEKEVNAIVKETDAALAAEKAAR
B28: design_486_d4f32670-1303-4d79-8413-1b14cb3eff50_1357_dldesign_0_cycle1_af2pred (protein)
chain: GMSEELAKELAEKVTKALAAASKAAAAALANPAVAAQANALLAQAVDYALKFQEAAKKDVEEAKKEAEKAIAAANELKALAAAA
B29: design_486_d4f32670-1303-4d79-8413-1b14cb3eff50_2148_dldesign_0_cycle1_af2pred (protein)
chain: GSAAYEFAKEAIERALKAAEELKKLDPEEGKKLIEKVEKLKKELEANKDNAQKAARIAIEALQIEQEAQQKIAALKAA
B30: design_487_778f5c6d-c470-43b8-8f82-464af6177e08_256_dldesign_0_cycle1_af2pred (protein)
chain: GEALEKAKEYEKEANEAAAKGKATTPAEGALYFLKAAALYAKAAEEYKKAGDEKNAKEAEAKAKEATANMIALSKQAIAA
B31: design_486_d4f32670-1303-4d79-8413-1b14cb3eff50_1569_dldesign_0_cycle1_af2pred (protein)
chain: NAQAKAFLDQGKAKMEAGKALIKEGKYEEAAAEFTRAYSYFLAAAGLARAAGDKALAAEAEKAAKEAEALAKEAKA
B32: design_486_d4f32670-1303-4d79-8413-1b14cb3eff50_1615_dldesign_0_cycle1_af2pred (protein)
chain: DGYIQLAIAYANAAANRASPEVAPKLREVAELAKKGATDPEALKKAIELAKKLAKEVPEVADLLEKAVEYLKEALKAVE
B33: design_486_d4f32670-1303-4d79-8413-1b14cb3eff50_1517_dldesign_0_cycle1_af2pred (protein)
chain: AEAEKIIKEAKALAKEAKALAAQGAALDPAIAVIAAAAAAAAASAEKMVKENGEAKAEDAKKLLEVAKTLLEQAKAALEAALAAAA
B34: design_486_d4f32670-1303-4d79-8413-1b14cb3eff50_1586_dldesign_0_cycle1_af2pred (protein)
chain: AEERAAAIARATLAGSLALMRTMSPEDAIRLMEVLADILLSNPLTREYGERVAELARRAREEGPAAAEEAIREGAEIGEELRAA
B35: design_487_778f5c6d-c470-43b8-8f82-464af6177e08_452_dldesign_0_cycle1_af2pred (protein)
chain: EEERIQRIAEQVEELIKTAEEALATGTAAGKQAAKQLALAAATVLSSVDPELGAKVKEVAKTGTAEEAIKAAKEALEEIKKK
B36: design_486_d4f32670-1303-4d79-8413-1b14cb3eff50_1391_dldesign_0_cycle1_af2pred (protein)
chain: DARLKKAAELLKKHTEAVLKGPVHPEAKLATAEVAIESAQGIYKAGADDAEVKAAAKEALAAAKELKERAEKELAAAEAAAAAA
B37: design_486_d4f32670-1303-4d79-8413-1b14cb3eff50_1562_dldesign_0_cycle1_af2pred (protein)
chain: MEEREKVAESMKKMLDAIGEIAAAETGEEGKKMAEEAKKEVEEAAKKGLSPEEIAAVANKKAAEILKVTMAAARAK
B38: design_486_d4f32670-1303-4d79-8413-1b14cb3eff50_1678_dldesign_0_cycle1_af2pred (protein)
chain: AAMEEKEQRIINAAKANLELAKIALEGAPHNPELALKVLEALARRAKELAEEAKKLGLEEAEKAAKEAAEEIKKYAKEAQALL

target: CD276, Q5ZPR3
Sequence (Q5ZPR3 whole entry): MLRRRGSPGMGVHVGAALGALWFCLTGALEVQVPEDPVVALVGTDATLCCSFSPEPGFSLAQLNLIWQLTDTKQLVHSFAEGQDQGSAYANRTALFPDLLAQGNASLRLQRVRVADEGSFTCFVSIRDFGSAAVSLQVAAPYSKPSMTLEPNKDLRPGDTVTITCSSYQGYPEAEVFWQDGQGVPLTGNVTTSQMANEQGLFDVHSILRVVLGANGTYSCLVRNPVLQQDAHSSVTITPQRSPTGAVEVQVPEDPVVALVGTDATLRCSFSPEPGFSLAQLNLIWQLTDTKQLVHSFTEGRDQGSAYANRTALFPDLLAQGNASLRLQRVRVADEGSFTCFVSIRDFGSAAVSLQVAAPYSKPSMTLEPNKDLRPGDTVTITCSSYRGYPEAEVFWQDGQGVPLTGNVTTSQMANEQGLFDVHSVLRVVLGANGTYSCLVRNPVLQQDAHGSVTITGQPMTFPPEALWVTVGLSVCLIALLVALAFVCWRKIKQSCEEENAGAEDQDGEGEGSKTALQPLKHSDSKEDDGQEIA

Which “binding in a display sort” value does the source give for B1 here?
The value was “not found”.

Which “binding in a display sort” value does the source give for B2 here?
The value was “not found”.

With B3 as the binder, how does the “binding in a display sort” value read?
The value was “binds (active)”.

Which “binding in a display sort” value does the source give for B4 here?
The value was “not found”.

For B5, which “binding in a display sort” value is on record?
The value was “not found”.

With B6 as the binder, how does the “binding in a display sort” value read?
Its value is “not found”.

For B7, which “binding in a display sort” value is on record?
The value was “not found”.

B8 was tested. Which “binding in a display sort” value did it give?
Its value is “not found”.

Which “binding in a display sort” value does the source give for B9 here?
Its value is “not found”.

For B10, which “binding in a display sort” value is on record?
The value was “not found”.

Which “binding in a display sort” value does the source give for B11 here?
The value was “not found”.

How did the “binding in a display sort” value turn out when B12 was run?
The value was “not found”.

Which “binding in a display sort” value does the source give for B13 here?
The value was “not found”.

B14 was tested. Which “binding in a display sort” value did it give?
The value was “not found”.

With B15 as the binder, how does the “binding in a display sort” value read?
Its value is “not found”.

For B16, which “binding in a display sort” value is on record?
Its value is “not found”.

Which “binding in a display sort” value does the source give for B17 here?
The value was “not found”.

How did the “binding in a display sort” value turn out when B18 was run?
The value was “not found”.

B19 was tested. Which “binding in a display sort” value did it give?
Its value is “not found”.

For B20, which “binding in a display sort” value is on record?
Its value is “not found”.

How did the “binding in a display sort” value turn out when B21 was run?
Its value is “not found”.

How did the “binding in a display sort” value turn out when B22 was run?
Its value is “not found”.

B23 was tested. Which “binding in a display sort” value did it give?
Its value is “not found”.

With B24 as the binder, how does the “binding in a display sort” value read?
Its value is “not found”.

How did the “binding in a display sort” value turn out when B25 was run?
Its value is “not found”.

B26 was tested. Which “binding in a display sort” value did it give?
The value was “not found”.

Which “binding in a display sort” value does the source give for B27 here?
Its value is “not found”.

For B28, which “binding in a display sort” value is on record?
The value was “not found”.

For B29, which “binding in a display sort” value is on record?
Its value is “not found”.

Which “binding in a display sort” value does the source give for B30 here?
The value was “not found”.

Which “binding in a display sort” value does the source give for B31 here?
The value was “not found”.

With B32 as the binder, how does the “binding in a display sort” value read?
Its value is “not found”.

With B33 as the binder, how does the “binding in a display sort” value read?
Its value is “not found”.

B34 was tested. Which “binding in a display sort” value did it give?
Its value is “not found”.

With B35 as the binder, how does the “binding in a display sort” value read?
Its value is “not found”.

How did the “binding in a display sort” value turn out when B36 was run?
Its value is “not found”.

With B37 as the binder, how does the “binding in a display sort” value read?
The value was “not found”.

How did the “binding in a display sort” value turn out when B38 was run?
The value was “not found”.
